Test results from PubChem BioAssay (Tox21).
Values joined by “and” are separate entries in the source; they are usually repeats but may differ in a detail not shown here. Equal values may be shown once. Records with an inconclusive call do not appear. Active and inactive are the calls of the source. The call rests on the fitted dose curve; in most records, active means well fitted curve in the direction sought with a large enough effect in the repeat runs; inconclusive means weak or mixed curves; inactive means no such curve, though single readings can be large; an effect the other way counts as inactive or inconclusive.

Columns and labels:
[1] = A CellTox Green Cytotoxicity Assay to monitor cytotoxicity in HepG2 cells - 32 hour (AID 1224883); further: nearly all actives have a fitted effect of over 50% in size; further: potency means the concentration at half of the fitted maximal effect
Outline: (§1)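 HepG2 cells, 600/well, preincubated 5 h with CellTox Green dye, then exposed to Tox21 compounds in DMSO at 37 C for up to 40 h. Dead-cell DNA fluorescence read at the indicated time point.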

[2] = A CellTox Green Cytotoxicity Assay to monitor cytotoxicity in HEK293 cells - 8 hour (AID 1224884); further: nearly all actives have a fitted effect of over 35% in size
Outline: (§2)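 HEK293 cells, 600/well, were preincubated 5 hours and then exposed to compounds at 37 C for up to 40 hours. A cell-impermeant cyanine dye staining dead-cell DNA was read by fluorescence at 0, 8, 16, 24, 32 and 40 h time points.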

[3] = qHTS RealTime-Glo MT Cell Viability Assay in HepG2 cells - 16 hour (AID 1224885); further: nearly all actives have a fitted effect of over 50% in size; further: potency means the concentration at half of the fitted maximal effect
Outline: (§3)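 Compound treatment began 5 h after plating HepG2 cells (600/well) with NanoLuc luciferase and prosubstrate. Plates stayed at 37 C for 40 h; luminescence was captured at six time points, 0 h through 40 h.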

[4] = qHTS RealTime-Glo MT Cell Viability Assay in HEK293 cells - 24 hour (AID 1224886); further: nearly all actives have a fitted effect of over 50% in size; further: potency means the concentration at half of the fitted maximal effect; on activity change, negative = cytotoxicity: top concentration of the series differs between compounds
Outline: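 Quantitative high-throughput screen of the Tox21 10K library in HEK293: cells and RealTime-Glo reagents plated together, compound added at 5 h, luminescence monitored through 40 h at 37 C.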

[5] = qHTS RealTime-Glo MT Cell Viability Assay in HEK293 cells - 8 hour (AID 1224887); further: nearly all actives have a fitted effect of over 50% in size; further: potency means the concentration at half of the fitted maximal effect; on activity change, negative = cytotoxicity: top concentration of the series differs between compounds
Outline: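 600 cells/well were plated with the nonlytic NanoLuc/prosubstrate reagent, pre-incubated 5 h, then given 23 nL of compound in DMSO. Incubation at 37 C for 40 h, with luminescence from viable-cell-reduced substrate read repeatedly from 0 h.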

[6] = A CellTox Green Cytotoxicity Assay to monitor cytotoxicity in HEK293 cells - 16 hour (AID 1224888); further: nearly all actives have a fitted effect of over 35% in size; further: potency means the concentration at half of the fitted maximal effect
Outline: as §2

[7] = qHTS RealTime-Glo MT Cell Viability Assay in HepG2 cells - 0 hour (AID 1224889); further: nearly all actives have a fitted effect of over 50% in size
Outline: as §3

[8] = A CellTox Green Cytotoxicity Assay to monitor cytotoxicity in HepG2 cells - 8 hour (AID 1224890); further: nearly all actives have a fitted effect of over 45% in size; further: potency means the concentration at half of the fitted maximal effect
Outline: as §1

[9] = qHTS assay to identify small molecule antagonists of the estrogen receptor alpha (ER-alpha) signaling pathway using the BG1 cell line in the presence of 0.1 nM 17-beta-estradiol - cell viability counter screen (AID 1259241); further: nearly all actives have a fitted effect of over 40% in size
Outline: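 VM7Luc4E2 cells (endogenous full-length ER-alpha, 4xERE-luciferase), cultured 5 days in charcoal-stripped serum, exposed to compounds with 0.1 nM 17beta-estradiol (final) for 22 hr at 37C. Viability read in same wells as live-cell protease fluorescence after 30 min.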

[10] = qHTS assay to identify small molecule antagonists of the androgen receptor (AR) signaling pathway using the MDA cell line in the presence of 0.5 nM R1881 - cell viability counter screen (AID 1259242); further: nearly all actives have a fitted effect of over 45% in size; further: potency means the concentration at half of the fitted maximal effect
Outline: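 MDA-kb2 cells (MMTV-luciferase, AR/GR responsive) were treated with compounds plus 0.5 nM R1881 (final) for 16 hr at 37C, 0% CO2. Viability was then read in the same wells as live-cell protease fluorescence (CellTiter-Fluor, 30 min).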
On the % scale 0 is the no-effect control and ±100 the full control effect.

CC1=CP(=O)(c2ccccc2)CC1 (centres undefined)
inactive: Potency [1] | Potency [2] | Potency [3] | Potency [4] | Potency [5] | Potency [6] | Potency [7] | Potency [8] | Potency [9] | Potency [10]

OCCCCl
inactive: Potency [1] | Potency [2] | Potency [3] | Potency [4] | Potency [5] | Potency [6] | Potency [7] | Potency [8] | Potency [9] | Potency [10]

CCc1cccc(CC)c1NC(=O)C(=O)O
inactive: Potency [1] | Potency [2] | Potency [3] | Potency [4] | Potency [5] | Potency [6] | Potency [7] | Potency [8] | Potency [9] | Potency [10]

CCCC(=O)OCC(COC(=O)CCC)OC(=O)CCC
inactive: Potency [1] | Potency [2] | Potency [3] | Potency [4] | Potency [5] | Potency [6] | Potency [7] | Potency [8] | Potency [9] | Potency [10]

C=CC(=C)CC/C=C(\C)CCC=C(C)C
inactive: cytotoxicity increase [1] 2.06% [at 15.8 µM] | cytotoxicity increase [2] 0.0594% [at 15.8 µM] | activity change, negative = cytotoxic [3] 1.17% [at 15.8 µM] | activity change, negative = cytotoxicity [4] -7.54% [at 15.8 µM] | activity change, negative = cytotoxicity [5] -9.22% [at 15.8 µM] | activity change [6] 2.36% [at 15.8 µM, hits give high values] | activity change, negative = cytotoxicity [7] 8.34% [at 15.8 µM] | cytotoxicity increase [8] 2.8% [at 15.8 µM] | activity change, negative = cytotoxicity [9] 2.52% [at 19 µM] | viability change, negative = cytotoxic [10] 2.29% [at 19 µM]

CCC(C)c1ccccc1 (centres undefined)
inactive: Potency [1] | Potency [2] | Potency [3] | Potency [4] | Potency [5] | Potency [6] | Potency [7] | Potency [8] | Potency [9] | Potency [10]

O=C1OC(OC(=O)c2cccnc2Nc2cccc(C(F)(F)F)c2)c2ccccc21 (centres undefined)
inactive: Potency [1] | Potency [2] | Potency [3] | Potency [4] | Potency [5] | Potency [6] | Potency [7] | Potency [8] | Potency [9] | Potency [10]

C[C@H]1O[C@@H](O[C@H]2[C@@H](O)C[C@H](O[C@H]3[C@@H](O)C[C@H](O[C@H]4CC[C@@]5(C)[C@H](CC[C@@H]6[C@@H]5C[C@@H](O)[C@]5(C)[C@@H](C7=CC(=O)OC7)CC[C@]65O)C4)O[C@@H]3C)O[C@@H]2C)C[C@H](O)[C@@H]1O
active: Potency [4] 69.2 nM and 61 nM
inactive: Potency [1] | Potency [2] | Potency [3] | Potency [5] | Potency [6] | Potency [7] | Potency [8] | Potency [9] | Potency [10]

CC1CCCCC1
inactive: Potency [1] | Potency [2] | Potency [3] | Potency [4] | Potency [5] | Potency [6] | Potency [7] | Potency [8] | Potency [9] | Potency [10]

CC(NCCC(c1ccccc1)c1ccccc1)c1ccccc1 (centres undefined)
active: Potency [1] 15.1 µM | Potency [3] 21.3 µM | Potency [4] 19 µM | Potency [5] 21.3 µM | Potency [6] 21.3 µM | Potency [8] 23.9 µM | Potency [10] 21.1 µM
inactive: Potency [2] | Potency [7] | Potency [9]

CN1[C@@H]2CC[C@@H]1CC(OC(=O)C(CO)c1ccccc1)C2 (some centres undefined)
inactive: Potency [1] | Potency [2] | Potency [3] | Potency [4] | Potency [5] | Potency [6] | Potency [7] | Potency [8] | Potency [9] | Potency [10]

CCCCCCCOC(=O)c1ccccc1C(=O)OCCCCCCC
inactive: Potency [1] | Potency [2] | Potency [3] | Potency [4] | Potency [5] | Potency [6] | Potency [7] | Potency [8] | Potency [9] | Potency [10]

C=CC/C=C/C/C=C/C/C=C/C
inactive: Potency [1] | Potency [2] | Potency [3] | Potency [4] | Potency [5] | Potency [6] | Potency [7] | Potency [8] | Potency [9] | Potency [10]

CC(C)(c1cc(Br)c(O)c(Br)c1)c1cc(Br)c(O)c(Br)c1
inactive: Potency [1] | Potency [2] | Potency [3] | Potency [4] | Potency [5] | Potency [6] | Potency [7] | Potency [8] | Potency [9] | Potency [10]

CCCCCCCCC(C)=O
inactive: Potency [1] | Potency [2] | Potency [3] | Potency [4] | Potency [5] | Potency [6] | Potency [7] | Potency [8] | Potency [9] | Potency [10]

CC1CCCCN1CCCOC(=O)c1ccc(OC2CCCCC2)cc1 (centres undefined)
active: Potency [1] 26.8 µM | Potency [4] 16.9 µM | Potency [5] 10.7 µM
inactive: Potency [2] | Potency [3] | Potency [6] | Potency [7] | Potency [8] | Potency [9]

OCCN1CN(CCO)CN(CCO)C1
inactive: Potency [1] | Potency [2] | Potency [3] | Potency [4] | Potency [5] | Potency [6] | Potency [7] | Potency [8] | Potency [9] | Potency [10]
